This is a sample that favours compounds with a hit; in the whole collection about 18% have one here.
PLK1 PBD block: blocks phosphopeptide binding to human PLK1 polo-box domain; Potency, µM, without a hit: max response, negative = inhibition, usual class: inhibitors; actives 2.8% (n = 360,000); P53350; Plk1 PBD binding of FITC phosphopeptide, fluorescence polarization; also: series mostly up to about 57 µM; nearly all actives have a fitted effect of over 65% in size
Target sequence (P53350 whole entry, looked up, the tested form may be a part): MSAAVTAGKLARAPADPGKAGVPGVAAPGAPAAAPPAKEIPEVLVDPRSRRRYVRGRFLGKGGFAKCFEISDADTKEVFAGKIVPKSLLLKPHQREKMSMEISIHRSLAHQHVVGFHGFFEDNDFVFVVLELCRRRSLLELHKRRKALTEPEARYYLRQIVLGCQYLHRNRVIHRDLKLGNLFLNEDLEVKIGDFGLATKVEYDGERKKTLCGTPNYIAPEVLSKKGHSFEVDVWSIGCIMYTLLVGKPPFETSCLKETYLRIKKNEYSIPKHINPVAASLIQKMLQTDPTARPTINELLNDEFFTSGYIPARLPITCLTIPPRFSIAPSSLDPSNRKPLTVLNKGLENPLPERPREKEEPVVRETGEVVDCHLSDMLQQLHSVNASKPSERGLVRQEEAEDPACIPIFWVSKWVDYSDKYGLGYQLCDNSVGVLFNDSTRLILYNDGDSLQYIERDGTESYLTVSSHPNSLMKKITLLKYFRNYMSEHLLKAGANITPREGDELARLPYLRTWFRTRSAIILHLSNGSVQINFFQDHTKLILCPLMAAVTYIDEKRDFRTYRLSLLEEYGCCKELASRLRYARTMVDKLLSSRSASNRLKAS
TDP1 block: blocks human tyrosyl-DNA phosphodiesterase 1 | Q9NUW8 | recombinant TDP1, AlphaScreen DNA substrate cleavage | Potency, µM (doses to about 130 µM), for the others: top-dose activity change, negative = inhibition, usual class: inhibitors | actives 0.28% (n = 350,000); also: nearly all actives have a fitted effect of over 40% in size
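Recombinant E. coli-expressed Tdp1 (1 nM) preincubated with compound 15 min at RT, then 5'-biotin/3'-phosphotyrosine-FITC DNA substrate (15 nM) added for 5 min. AlphaScreen beads (10 ug/ml) added, 10 min RT; tyrosine-FITC cleavage read as signal loss.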
DT40 TDP1 no CPT: qHTS for Inhibitors of human tyrosyl-DNA phosphodiesterase 1 (TDP1): qHTS in cells in absence of CPT; DT40 Tdp1-/- hTDP1 cells, no CPT, ATP luminescence, 48 h; Potency, µM (titrated, usually from 46.2 µM), inactives show at the top dose activity change, negative = growth inhibition, actives largely listed as inhibitors; actives 15% (n = 420,000); also: nearly all actives have a fitted effect of over 55% in size
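Growth kinetics read by CellTiter-Glo luminescence after ≥48 hr at 37 °C. Cells: DT40 Tdp1-/- stably carrying human TDP1, 400 per well, compound exposure in the absence of CPT (DMSO vehicle).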
DT40 TDP1 CPT: growth inhibition of DT40 Tdp1-/-;hTDP1 cells with camptothecin (screen for TDP1 inhibitors); Potency, µM (series often up to 46.2 µM), for inactives: at the top dose activity change, negative = growth inhibition, most hits filed as inhibitors; actives 12% (n = 420,000); chicken DT40 Tdp1-/-;hTDP1 cells + 20 nM CPT, ATP luminescence, 48 h; also: nearly all actives have a fitted effect of over 55% in size
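Cell growth measured by CellTiter-Glo luminescence after a minimum 48 h, 37 C compound exposure with 20 nM CPT in Tdp1-knockout DT40 cells stably expressing hTDP1, seeded 400/well; qHTS titration format.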
VDR inhibitor: blocks the human vitamin D receptor | P11473 | VDR-SRC2-3 peptide fluorescence polarization, 2 h | Potency, µM, for the others: max response, negative = inhibition, most hits filed as inhibitors | actives 0.93% (n = 400,000)
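Inhibition of the VDR/SRC2-3 peptide interaction is quantified by fluorescence polarization. Compounds (23 nl, pintool) incubate with the reagents for 2 hours at ambient room temperature.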
GCN5L2 inh: blocks human GCN5L2 histone acetyltransferase; Q92830; GCN5L2 HAT assay, ThioGlo1 CoA-SH fluorescence; Potency, µM (doses to about 58.9 µM), without a hit: top-dose activity change, negative = inhibition, hits mostly inhibitors; actives 0.21% (n = 390,000)
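Fluorescence readout, Ex340nm/Em540nm: ThioGlo1 (50uM final) reacts with free CoA thiol released as 20nM GCN5L2 acetylates H3(1-25) peptide (75uM) using acetyl-CoA (70uM). Compound and enzyme sat 15 min beforehand; 20 min room-temperature reaction.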
Active calls of the source: *; ? = inconclusive; nt = not tested or not shown; [ ] = dose if it differs, or a comment. Calls follow the shape of the dose curve; as a rule, active = well fitted curve in the direction sought with a large enough effect; inconclusive = small, poorly fitted or top-dose-only effect, or another doubt; inactive = no such curve, though single readings can be large; an effect the other way counts as inactive or inconclusive. % is scaled to controls: 0 for no effect and ±100 for the full control effect; potency is read from the fitted curve at half-maximal effect.

SMILES	PLK1 PBD block	TDP1 block	DT40 TDP1 no CPT	DT40 TDP1 CPT	VDR inhibitor	GCN5L2 inh
Cc1ccc(C)c(NC(=O)CN(C)C(=O)CN2C(=O)NC3(CCc4ccccc43)C2=O)c1 (stereo not given)	-1.7%	-0.3%[56.1 µM]	8.2µM*	9.2µM*	-2.4%	-2.6%
Cc1ccccc1-n1nnnc1SCC(=O)NC1CC1	-14.1%	-0.3%	-13.8%	18.5%	-8.9%	1.2%
CCOC(=O)C1=CCC(c2ccccc2Cl)N(S(=O)(=O)c2ccc(C)cc2)C1 (stereo not given)	-4.8%	nt	?	14.6µM*	nt	nt
CCC(=O)NC(c1ccccc1)c1c(O)ccc2ccccc12 (stereo not given)	-5.4%	nt	0.8%	-17.1%	-8.3%	-0.9%
O=C(NCCN1CCN(c2cccc(Cl)c2)CC1)Nc1ccccc1	0.2%	-4.3%[12.3 µM]	14.6µM*	?	17.6%	-0.4%
C=C1C(=O)O[C@H]2[C@H]1[C@H](OC(=O)/C(C)=C\C)C[C@]1(CO1)[C@@H]1[C@H](OC(C)=O)C=C(C)[C@]21O	-12.5%	nt	13µM*	11.6µM*	?	nt
CCOc1ccccc1NC(=O)c1cc(S(=O)(=O)N2CCOCC2)ccc1C	-11.5%	1.3%	-15.6%	-25.2%	-6.8%	-0.7%
Oc1ccc(N=Cc2ccc(-c3cccs3)s2)cc1	-3.4%	2.0%	?	?	79.4µM*	?
CSc1nn(Cc2ccc(F)cc2)c(N)c1S(=O)(=O)c1ccc(Cl)cc1	nt	2.6%	16.4µM*	?	2.7%	-18.9%
C=CCn1c(SCc2cc(C(C)=O)ccc2OCC)nc2ccccc2c1=O	-2.6%	-2.4%	0.82µM*	1.64µM*	-10.3%	-7.0%
COc1ccc(-c2noc(C(=O)NCc3ccc(F)cc3)n2)cc1OC	-6.3%	0.0%	-10.0%	-1.6%	-12.3%	-15.7%
COc1ccc(C(C)(C)C)cc1NS(=O)(=O)c1cccc2cccnc12	-2.0%	nt	18.4µM*	25.9µM*	-29.4%	-7.6%
Cc1c(C)n(Cc2ccc(F)cc2)c2ccc(C(=O)NCCCN3CCOCC3)cc12	-15.5%	9.2%	16.4µM*	?	7.6%	3.5%
CCCCCCSc1cc(-c2nc3ccc(C)cn3c2NCCCC)ccc1OC	-7.5%	1.8%	?	?	-6.1%	-15.2%
Cc1ccc2nc(-c3ccc(F)cc3)c(Cc3ccccc3C(F)(F)F)n2c1	2.6%	nt	?	?	nt	nt
CCCCNc1c(-c2ccc(Sc3ccc(OC)cc3)cc2)nc2cc(C)ccn12	1.6%	5.1%	-85.6%	?	-14.6%	-12.5%
c1ccc2nc(-c3nc4ccccc4o3)ccc2c1	0.4%	-4.3%	?	14.1µM*	15.9%	0.8%
CCC(CC)COC(=O)C(C#N)c1nc2ccccc2nc1N1CCOCC1 (stereo not given)	-0.5%	0.0%	23.1µM*	?	-4.7%	-8.1%
Cc1ccc(NC(=S)Nc2ccc(Cl)c(Cl)c2)c(OC(F)F)c1	-12.3%	1.8%	18.4µM*	20.6µM*	-13.9%	1.3%
CCOCCc1nnc(NC(=O)CCS(=O)(=O)c2ccccc2)s1	-8.6%	-3.0%	9.2µM*	20.6µM*	-6.4%	-3.8%
N#C/C(=C1/C(=O)Nc2ccc(Br)cc21)c1ccccn1	-10.5%	0.0%	?	?	-1.8%	-7.8%
CC(C)(N=NC(C)(C)C(=N)N)C(=N)N	nt	10.7%[56.1 µM]	5.3%	?	?	7.4%
COC(=O)c1ccc2nc(-c3cccc(Cl)c3)c(Cc3cccc(F)c3)n2c1	2.1%	nt	9.2µM*	16.4µM*	nt	nt
CC1CCCCC1NC(=O)C1CCN(S(=O)(=O)N2CCCCCC2)CC1 (stereo not given)	0.5%	6.0%	-25.6%	?	-10.0%	-15.3%
CCN1CCN(Cc2c(O)ccc3cc(-c4ccc(OC)cc4)c(=O)oc23)CC1	nt	2.7%	?	?	16.3%	?
SMILES	PLK1 PBD block	TDP1 block	DT40 TDP1 no CPT	DT40 TDP1 CPT	VDR inhibitor	GCN5L2 inh
O/N=C/c1ccc2cccc(OCc3ccccc3)c2n1	0.8%	nt	-1.7%	-3.9%	12.1%	-13.5%
CC(Sc1nc2ccccc2c(=O)n1C)C(=O)N(C)C1CCCCC1 (stereo not given)	-12.4%	0.2%	7.31µM*	10.3µM*	-18.4%	-4.9%
CCN(CC)c1ccc(C(=O)NCc2ccc3c(c2)CCN3C(=O)c2ccc(F)cc2)cc1	nt	3.4%	4.61µM*	5.8µM*	12.4%	-2.3%
CCOC(=O)COc1ccc2c(C)c(CCN(CC)CC)c(=O)oc2c1Cl	nt	7.5%	?	?	0.2%	5.0%
Cc1ccnc(N=O)c1	10.6µM*	nt	-15.5%	-12.8%	-22.8%	-13.9%
COc1ccc(N2CCN(C(=O)COC(=O)[C@@H](NC(=O)OCc3ccccc3)C(C)C)CC2)cc1	-3.3%	nt	?	?	5.3%	nt
Cc1nc2ccc(S(=O)(=O)N(CC(=O)Nc3cccc(C)c3C)Cc3ccccc3)cc2s1	nt	4.5%	?	-18.5%	-9.8%	26.0%
CC(C)N(Cc1ccccc1)C(=O)CN1c2cccc3cccc(c23)S1(=O)=O	-1.6%	-4.7%	?	?	-13.9%	-17.4%
COc1cc(C#Cc2ccc3cc(CCO)oc(=O)c3c2)cc(OC)c1	-1.5%	-3.3%	18.4µM*	?	2.0%	-14.7%
Cc1cc(C)c2cc(CN(Cc3ccco3)C(=S)NCC3CCCO3)c(=O)[nH]c2c1 (stereo not given)	-26.9%	6.0%	16.4µM*	18.4µM*	-11.7%	-18.9%
CC(=O)N1c2ccc(S(=O)(=O)NCCC(=O)Nc3ccc(F)cc3)cc2CC1C (stereo not given)	-0.1%	1.7%	?	?	20.8%	0.9%
O=C(C1=C[C@@H](C2CC2)C[C@@H](OCc2ccc(CO)cc2)O1)N1CCN(Cc2ccc3c(c2)OCO3)CC1	-14.1%	2.6%	20.6µM*	?	-23.0%	-0.9%
CCOc1ccc(NC(=O)Cn2c(=O)n(-c3ccccc3)c(=O)c3c4c(sc32)CCCC4)cc1	nt	-1.8%	-23.3%	?	-7.1%	-13.6%
CCc1ccc(CNC(=O)CCn2c(=O)c3cccn3c3ccc(F)cc32)cc1	nt	7.8%	?	?	-7.0%	-4.5%
CC(C#N)(NC(=O)CN1CCN(S(=O)(=O)c2cccc(F)c2)CC1)C1CC1 (stereo not given)	-12.0%	nt	6.1%	1.7%	nt	nt
CCC(=O)N1c2ccccc2CC1C(=O)NCCCN1CCN(c2ccc(OC)cc2)CC1 (stereo not given)	nt	3.8%	?	?	7.0%	-5.5%
